Measured values from ChEMBL document CHEMBL3988442, “University of Dundee, Small-Polar-MMV Screening Library” (2021).
For part of these data: Entries with a potency or affinity are not part of this list.

Legend:
Design in all cases: scale not given: direction of the effect not stated beside the values
[1] = target: Protein translocase subunit SecA (Escherichia coli (strain K12)) (UniProt P10408); assay: Assay to Identify E. coli SecA ATPase Inhibitors; assay type: functional; settings: 30 µM
[2] = target: T1, Ubiquitin-activating enzyme e1, putative (Leishmania donovani (strain BPK282A1)) (UniProt E9BSI1); assay: Leishmania donovani Ubiquitin Activating Enzyme (LdE1); assay type: functional; settings: 30 µM
T1 sequence (whole entry): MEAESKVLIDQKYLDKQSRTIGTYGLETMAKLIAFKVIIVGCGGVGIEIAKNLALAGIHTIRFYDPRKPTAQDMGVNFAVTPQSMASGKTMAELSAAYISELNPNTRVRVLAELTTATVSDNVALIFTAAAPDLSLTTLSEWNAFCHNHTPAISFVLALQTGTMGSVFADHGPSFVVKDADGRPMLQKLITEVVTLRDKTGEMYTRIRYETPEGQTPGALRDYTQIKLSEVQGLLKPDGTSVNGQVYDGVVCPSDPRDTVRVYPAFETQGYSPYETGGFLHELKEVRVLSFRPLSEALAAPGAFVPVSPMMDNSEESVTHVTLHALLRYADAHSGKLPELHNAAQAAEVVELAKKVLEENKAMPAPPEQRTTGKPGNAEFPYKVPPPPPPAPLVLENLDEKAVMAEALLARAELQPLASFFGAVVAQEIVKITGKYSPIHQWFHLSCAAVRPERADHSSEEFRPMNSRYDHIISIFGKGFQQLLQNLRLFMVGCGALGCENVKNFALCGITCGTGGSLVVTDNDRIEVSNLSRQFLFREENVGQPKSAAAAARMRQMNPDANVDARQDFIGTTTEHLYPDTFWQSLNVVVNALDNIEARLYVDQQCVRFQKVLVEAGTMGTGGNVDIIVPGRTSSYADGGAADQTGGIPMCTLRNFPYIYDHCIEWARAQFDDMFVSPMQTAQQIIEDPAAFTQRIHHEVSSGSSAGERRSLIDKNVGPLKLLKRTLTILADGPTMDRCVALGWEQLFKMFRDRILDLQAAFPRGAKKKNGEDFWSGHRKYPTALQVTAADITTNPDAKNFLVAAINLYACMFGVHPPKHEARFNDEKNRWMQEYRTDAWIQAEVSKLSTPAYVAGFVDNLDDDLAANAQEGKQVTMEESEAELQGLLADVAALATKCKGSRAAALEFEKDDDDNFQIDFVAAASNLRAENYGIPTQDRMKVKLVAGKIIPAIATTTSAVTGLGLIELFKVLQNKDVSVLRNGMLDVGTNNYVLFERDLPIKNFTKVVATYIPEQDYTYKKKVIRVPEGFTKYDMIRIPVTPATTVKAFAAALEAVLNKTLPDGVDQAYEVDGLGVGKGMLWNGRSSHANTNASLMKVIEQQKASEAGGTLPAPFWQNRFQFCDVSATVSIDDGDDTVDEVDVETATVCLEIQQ

[3] = target: AMP-activated protein kinase, AMPK (Homo sapiens) (UniProt P54646+O43741+P54619+Q9UGJ0+Q9Y478+Q13131+Q9UGI9); assay: AMP-dependent Kinase enzyme assay. An in vitro enzyme assay that detects ADP turnover that is directly proportional to AMPK activity. This uses naive AMPK that is activated during the assay with MK-8722; assay type: functional; settings: 30 µM
[4] = target: Sialic acid-binding Ig-like lectin 9 (Homo sapiens) (UniProt Q9Y336); assay: Hs-Siglec9 ALPHAscreen SOP 20170721; settings: 10 µM
Sialic acid-binding Ig-like lectin 9 (Homo sapiens), sequence (Q9Y336 whole entry): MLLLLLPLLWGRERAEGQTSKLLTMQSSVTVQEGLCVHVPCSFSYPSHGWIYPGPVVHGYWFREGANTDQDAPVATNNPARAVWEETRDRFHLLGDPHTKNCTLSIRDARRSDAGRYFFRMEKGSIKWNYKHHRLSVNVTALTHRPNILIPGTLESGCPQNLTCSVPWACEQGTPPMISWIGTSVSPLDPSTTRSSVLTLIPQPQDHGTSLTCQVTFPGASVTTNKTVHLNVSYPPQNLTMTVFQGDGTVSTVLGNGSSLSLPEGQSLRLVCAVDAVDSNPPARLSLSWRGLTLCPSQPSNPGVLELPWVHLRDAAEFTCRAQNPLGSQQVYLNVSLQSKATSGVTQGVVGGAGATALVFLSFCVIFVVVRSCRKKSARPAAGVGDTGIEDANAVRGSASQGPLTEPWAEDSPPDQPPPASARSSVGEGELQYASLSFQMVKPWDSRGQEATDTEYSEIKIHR

Trypanosoma cruzi = assay: Trypanosoma cruzi phosphomannomutase and mannose-1-phosphate guanylyltransferase assay; assay type: functional; settings: 10 µM
[5] = target: T2, Arginase-2, mitochondrial (Homo sapiens) (UniProt P78540); assay: in vitro enzyme assay to detect the production of urea directly proportional to the activity of Arginase II; assay type: functional; settings: 33.3 µM; further: in the data most compounds retested in dose-response had high values
T2 sequence (whole entry): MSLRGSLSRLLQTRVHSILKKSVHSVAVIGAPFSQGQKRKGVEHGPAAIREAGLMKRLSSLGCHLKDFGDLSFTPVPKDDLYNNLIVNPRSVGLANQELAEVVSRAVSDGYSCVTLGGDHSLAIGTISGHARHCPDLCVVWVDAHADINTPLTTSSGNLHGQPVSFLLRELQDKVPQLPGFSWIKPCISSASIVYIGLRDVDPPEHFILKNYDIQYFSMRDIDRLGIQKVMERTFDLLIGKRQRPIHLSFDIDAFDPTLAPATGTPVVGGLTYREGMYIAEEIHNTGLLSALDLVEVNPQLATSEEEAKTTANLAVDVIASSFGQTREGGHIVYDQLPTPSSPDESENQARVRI

[6] = target: T3, Proteasome subunit beta (Trypanosoma cruzi) (UniProt O96673); assay: Trypanosoma cruzi proteasome chymotrypsin-like activity (TcProtChymo) assay.; further: in the data most compounds retested in dose-response had high values; assay type: functional; settings: 9.37 µM
T3 sequence (whole entry): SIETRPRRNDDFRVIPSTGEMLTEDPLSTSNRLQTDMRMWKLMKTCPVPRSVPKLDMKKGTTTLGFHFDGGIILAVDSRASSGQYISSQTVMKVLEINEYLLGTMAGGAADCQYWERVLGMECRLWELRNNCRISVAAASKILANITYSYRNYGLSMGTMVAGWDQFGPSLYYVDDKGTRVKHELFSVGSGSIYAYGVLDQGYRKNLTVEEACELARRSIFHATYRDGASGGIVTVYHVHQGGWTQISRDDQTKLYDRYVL

Homo sapiens = organism: Homo sapiens; assay: To identify inhibition of the IFN signalling (Jak-Stat) pathway via expression of an eGFP reporter gene under the control of an IFN-stimulated response element (ISRE) containing MxA promoter.; assay type: functional; settings: 30 µM
[7] = target: T4, Tyrosyl-tRNA synthetase, putative (Trypanosoma cruzi (strain CL Brener)) (UniProt Q4DSP6); assay: Trypanosoma cruzi tyrosyl tRNA synthetase (TcYRS) _High Tyrosine SOP; assay type: functional; settings: 30 µM; further: in the data most compounds retested in dose-response had high values
T4 sequence (whole entry): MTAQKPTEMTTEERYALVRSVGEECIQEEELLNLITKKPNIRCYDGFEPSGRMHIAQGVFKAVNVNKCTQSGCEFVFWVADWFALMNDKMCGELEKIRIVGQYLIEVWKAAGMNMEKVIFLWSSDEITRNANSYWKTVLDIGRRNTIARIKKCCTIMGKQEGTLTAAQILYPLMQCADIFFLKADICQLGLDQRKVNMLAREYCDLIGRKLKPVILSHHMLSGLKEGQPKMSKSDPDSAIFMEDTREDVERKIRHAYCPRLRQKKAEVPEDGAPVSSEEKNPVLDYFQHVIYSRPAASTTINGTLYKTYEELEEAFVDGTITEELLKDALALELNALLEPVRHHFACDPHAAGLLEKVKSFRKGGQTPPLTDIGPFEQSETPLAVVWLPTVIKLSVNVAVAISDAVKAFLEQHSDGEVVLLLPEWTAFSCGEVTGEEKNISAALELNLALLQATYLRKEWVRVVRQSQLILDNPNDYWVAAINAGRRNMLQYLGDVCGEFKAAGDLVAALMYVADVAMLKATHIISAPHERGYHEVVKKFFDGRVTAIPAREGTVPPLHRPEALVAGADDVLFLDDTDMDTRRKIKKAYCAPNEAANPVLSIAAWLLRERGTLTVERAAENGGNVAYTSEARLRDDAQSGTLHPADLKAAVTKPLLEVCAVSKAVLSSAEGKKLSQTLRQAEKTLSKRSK

[8] = target: T4, Tyrosyl-tRNA synthetase, putative (Trypanosoma cruzi (strain CL Brener)); assay: Trypanosoma cruzi tyrosyl tRNA synthetase (TcYRS) SOP; assay type: functional; settings: 30 µM
[9] = target: Chromo domain-containing protein 1 (Saccharomyces cerevisiae (strain ATCC 204508 / S288c) (Baker's yeast)) (UniProt P32657); assay: ScCHD-1 Enzyme Inhibition Assay; assay type: functional; settings: 30 µM; further: in the data most compounds retested in dose-response had high values
Chromo domain-containing protein 1 (Saccharomyces cerevisiae (strain ATCC 204508 / S288c) (Baker's yeast)), sequence (P32657 whole entry, the tested form may be a part): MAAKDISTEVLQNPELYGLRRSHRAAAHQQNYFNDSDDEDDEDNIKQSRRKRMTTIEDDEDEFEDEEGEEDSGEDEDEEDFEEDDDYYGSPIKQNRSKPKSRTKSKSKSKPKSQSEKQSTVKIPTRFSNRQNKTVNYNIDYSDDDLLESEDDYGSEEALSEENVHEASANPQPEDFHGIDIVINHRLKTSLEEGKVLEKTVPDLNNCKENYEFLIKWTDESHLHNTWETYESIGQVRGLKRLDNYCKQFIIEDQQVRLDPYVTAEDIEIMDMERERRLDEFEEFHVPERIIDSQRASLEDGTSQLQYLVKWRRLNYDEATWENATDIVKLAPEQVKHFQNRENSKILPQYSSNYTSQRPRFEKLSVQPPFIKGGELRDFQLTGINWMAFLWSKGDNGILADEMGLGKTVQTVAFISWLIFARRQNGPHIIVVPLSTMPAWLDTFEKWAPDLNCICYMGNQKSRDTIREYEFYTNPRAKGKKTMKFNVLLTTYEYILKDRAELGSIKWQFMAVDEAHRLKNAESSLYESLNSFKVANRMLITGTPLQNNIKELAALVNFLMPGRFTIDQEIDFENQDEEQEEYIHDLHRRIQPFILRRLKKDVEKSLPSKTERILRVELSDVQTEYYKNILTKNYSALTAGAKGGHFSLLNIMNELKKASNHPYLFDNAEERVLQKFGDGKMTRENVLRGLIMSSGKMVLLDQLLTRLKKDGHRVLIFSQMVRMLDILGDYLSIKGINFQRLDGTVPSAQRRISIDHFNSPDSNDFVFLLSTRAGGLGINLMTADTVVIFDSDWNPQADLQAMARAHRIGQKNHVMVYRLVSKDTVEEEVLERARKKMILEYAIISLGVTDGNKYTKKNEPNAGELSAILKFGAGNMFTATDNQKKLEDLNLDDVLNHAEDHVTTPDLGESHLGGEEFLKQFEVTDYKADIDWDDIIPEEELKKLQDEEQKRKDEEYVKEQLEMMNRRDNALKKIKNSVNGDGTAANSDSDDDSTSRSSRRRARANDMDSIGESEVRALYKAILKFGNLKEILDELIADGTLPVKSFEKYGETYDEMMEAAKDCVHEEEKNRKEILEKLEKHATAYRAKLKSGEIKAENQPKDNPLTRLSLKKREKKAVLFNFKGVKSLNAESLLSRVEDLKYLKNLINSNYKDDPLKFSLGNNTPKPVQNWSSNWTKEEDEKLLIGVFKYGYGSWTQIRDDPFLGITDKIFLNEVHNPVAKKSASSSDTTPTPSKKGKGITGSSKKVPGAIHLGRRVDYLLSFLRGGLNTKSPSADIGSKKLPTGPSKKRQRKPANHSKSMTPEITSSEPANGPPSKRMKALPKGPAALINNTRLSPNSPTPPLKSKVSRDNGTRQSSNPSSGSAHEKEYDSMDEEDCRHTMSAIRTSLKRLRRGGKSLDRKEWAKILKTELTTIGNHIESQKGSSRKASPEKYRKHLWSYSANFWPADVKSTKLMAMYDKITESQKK

Protein translocase subunit SecA (Escherichia coli (strain K12)), sequence (P10408 whole entry): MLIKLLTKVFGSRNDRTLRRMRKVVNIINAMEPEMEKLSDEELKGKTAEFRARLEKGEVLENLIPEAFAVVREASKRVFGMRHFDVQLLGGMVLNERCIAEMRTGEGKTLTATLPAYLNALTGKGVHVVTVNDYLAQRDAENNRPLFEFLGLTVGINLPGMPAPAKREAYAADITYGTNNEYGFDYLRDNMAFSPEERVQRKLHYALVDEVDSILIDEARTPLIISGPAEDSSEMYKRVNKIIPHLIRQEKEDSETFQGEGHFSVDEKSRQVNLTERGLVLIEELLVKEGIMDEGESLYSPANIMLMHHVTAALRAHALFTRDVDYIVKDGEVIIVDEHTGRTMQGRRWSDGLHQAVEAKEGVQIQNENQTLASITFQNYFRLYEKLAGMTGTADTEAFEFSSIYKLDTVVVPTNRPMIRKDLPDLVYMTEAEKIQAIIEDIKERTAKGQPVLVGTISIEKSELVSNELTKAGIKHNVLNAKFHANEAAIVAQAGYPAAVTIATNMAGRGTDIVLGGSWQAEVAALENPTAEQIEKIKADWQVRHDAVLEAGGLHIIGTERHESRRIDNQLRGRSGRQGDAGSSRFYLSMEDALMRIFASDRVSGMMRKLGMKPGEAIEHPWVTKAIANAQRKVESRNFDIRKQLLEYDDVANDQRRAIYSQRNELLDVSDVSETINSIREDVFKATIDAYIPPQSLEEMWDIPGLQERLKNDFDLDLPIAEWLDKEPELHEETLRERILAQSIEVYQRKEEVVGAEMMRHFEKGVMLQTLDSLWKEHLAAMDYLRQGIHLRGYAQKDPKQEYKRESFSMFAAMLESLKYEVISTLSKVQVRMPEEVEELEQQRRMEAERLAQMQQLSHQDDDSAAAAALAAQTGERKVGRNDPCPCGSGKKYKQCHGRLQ

Row | SMILES | Percent Effect [1] | Percent Effect [2] | Percent Effect [3] | Percent Effect [4] | Percent Effect (Trypanosoma cruzi) | Percent Effect [5] | Percent Effect [6] | Percent Effect (Homo sapiens) | Percent Effect [7] | Percent Effect [8] | Percent Effect [9]
1 | COCc1ccccc1C(=O)N1CCCC(n2nc(C)cc2C)C1 (centres undefined) | -3.82% | 5.06% | -3.09% | 3.7% | 4.06% | -6.08% | 4.67% | -9.14% | 4.43% | 3.8% | -4.28%
2 | Cc1oc(C(=O)O)cc1S(=O)(=O)Nc1c(F)cccc1-n1cccn1 | -5.09% | 0% | -0.737% | 4.46% | 7.5% | 0% | 11% | 7.88% | 2.73% | 6.17% | -3.81%
3 | CCNC(=O)c1nc2c(s1)CCCN2S(C)(=O)=O | -5.43% | 24% | -3.85% | -4.95% | 0.772% | -56.8% | 5.81% | 22.1% | -6.25% | 15% | -18.4%
4 | CCOCCC(=O)N1CCCC(c2ncc[nH]2)C1 (centres undefined) | -3.07% | 2.74% | -7.86% | -2.18% | -5.29% | 6.36% | 4.97% | 11.3% | 2.15% | 7.5% | -0.879%
5 | Cc1nc(N2CCN(C(=O)c3ccsc3)CC2)c2cnn(C)c2n1 | -3.6% | 2.7% | -6.08% | 16.1% | 1.6% | -6.01% | 5.04% | 5.31% | 4.43% | 13.6% | -7.11%
6 | COCCN(Cc1ccoc1)C(=O)c1cccnc1SC | -1.15% | 5.2% | 9.17% | 2.43% | -4.24% | 7.1% | 1.04% | 1.32% | 3.17% | 6.41% | -5.39%
7 | O=c1[nH]c2nc(N3CCSCC3)ncc2c(=O)n1-c1cccc(F)c1 | -3.04% | 7.89% | 7.15% | -1.69% | -1.46% | 5.92% | 15.4% | 9.74% | 3.19% | 10.4% | -0.88%
8 | O=C(Cc1ccsc1)N1CCCC(c2n[nH]c3nccnc23)C1 (centres undefined) | -5.56% | 14.9% | 11.9% | -1.03% | 4.94% | -1.16% | 15.9% | 17.3% | 2.15% | 9.09% | -4.76%
9 | CCc1nc(CN2CCCC(NCc3ncc(C(C)(C)C)o3)C2)no1 (centres undefined) | -1.05% | 18.2% | 2.6% | -6.25% | 1.27% | 1.05% | 22.6% | -1.65% | 12.4% | 35.3% | -24.7%
